Assay results: PMC7862700, “An all-to-all approach to the identification of sequence-specific readers for epigenetic DNA modifications on cytosine”

Experiments:
Experiment in all cases: DAPPL (digital affinity profiling via proximity ligation, sequencing); 10 mM Tris-HCl pH 7.5, 50 mM NaCl, 1 mM DTT, 4% glycerol, room temperature, 30 min; GST-TFs on glutathione beads, 16-mer random dsDNA library, 0.1% formaldehyde crosslink after washing; high values mean tight binding
Conditions in all cases: protein: recombinant; tags: N-terminal GST; dsDNA, one strand shown
FLI1 = target: T1, FLI1 (Homo sapiens, UniProt Q01543 1-452)
T1 sequence: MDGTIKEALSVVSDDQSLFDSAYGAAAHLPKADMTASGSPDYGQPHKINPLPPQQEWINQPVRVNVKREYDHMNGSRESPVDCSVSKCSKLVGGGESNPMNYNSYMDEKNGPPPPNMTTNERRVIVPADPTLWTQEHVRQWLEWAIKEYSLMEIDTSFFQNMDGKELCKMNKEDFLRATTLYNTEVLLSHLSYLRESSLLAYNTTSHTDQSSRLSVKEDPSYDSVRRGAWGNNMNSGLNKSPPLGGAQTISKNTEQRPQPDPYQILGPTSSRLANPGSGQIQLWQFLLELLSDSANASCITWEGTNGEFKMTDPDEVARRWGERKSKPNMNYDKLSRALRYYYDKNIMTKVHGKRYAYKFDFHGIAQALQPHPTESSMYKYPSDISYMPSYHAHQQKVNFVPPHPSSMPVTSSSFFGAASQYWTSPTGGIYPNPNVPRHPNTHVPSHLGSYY
In short: (§1)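 Human transcription factors carrying a GST fusion were produced in yeast, bound to glutathione beads, tagged with DNA barcodes and pooled together with a tag-only sample. Each pool was held with 200 nmole of a random double-stranded 16-mer DNA library in Tris/NaCl/DTT/glycerol buffer for 30 min at room temperature, then washed, crosslinked in 0.1% formaldehyde, proximity-ligated with BsaI/T4 ligase (1 h, 37 °C), PCR-amplified and sequenced on an Illumina NextSeq500. Binding signal is the read frequency of each hexamer for a given factor divided by its frequency in the tag-only sample.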

ELK1 = target: T2, ELK1 (Homo sapiens, UniProt P19419 1-428)
T2 sequence: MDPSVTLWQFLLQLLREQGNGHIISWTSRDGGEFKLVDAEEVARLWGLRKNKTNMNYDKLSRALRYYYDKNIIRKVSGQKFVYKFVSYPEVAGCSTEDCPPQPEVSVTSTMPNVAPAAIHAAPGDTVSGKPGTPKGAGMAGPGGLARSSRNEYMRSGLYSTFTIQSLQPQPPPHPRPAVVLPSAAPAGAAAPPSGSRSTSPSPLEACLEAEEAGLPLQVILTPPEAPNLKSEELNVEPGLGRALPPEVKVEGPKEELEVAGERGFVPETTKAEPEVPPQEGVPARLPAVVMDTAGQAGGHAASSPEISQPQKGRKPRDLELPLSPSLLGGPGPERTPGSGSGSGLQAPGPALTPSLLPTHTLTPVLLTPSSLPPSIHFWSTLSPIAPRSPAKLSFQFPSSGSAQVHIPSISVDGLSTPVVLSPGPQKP
In short: as §1

GABPA = target: T3, GABPA (Homo sapiens, UniProt Q06546 1-454)
T3 sequence: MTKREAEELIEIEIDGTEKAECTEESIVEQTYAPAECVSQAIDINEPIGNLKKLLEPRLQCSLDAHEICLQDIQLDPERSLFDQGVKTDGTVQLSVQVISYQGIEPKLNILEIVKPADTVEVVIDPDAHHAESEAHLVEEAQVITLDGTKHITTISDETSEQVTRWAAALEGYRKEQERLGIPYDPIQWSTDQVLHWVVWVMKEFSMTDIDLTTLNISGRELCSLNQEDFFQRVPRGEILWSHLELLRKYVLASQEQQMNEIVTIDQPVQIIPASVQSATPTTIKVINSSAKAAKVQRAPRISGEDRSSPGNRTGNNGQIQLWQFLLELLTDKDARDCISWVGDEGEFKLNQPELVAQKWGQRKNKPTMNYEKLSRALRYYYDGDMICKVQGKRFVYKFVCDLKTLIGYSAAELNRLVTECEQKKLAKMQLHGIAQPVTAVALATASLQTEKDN
In short: as §1

ERG = target: T4, ERG (Homo sapiens, UniProt P11308 1-479)
T4 sequence: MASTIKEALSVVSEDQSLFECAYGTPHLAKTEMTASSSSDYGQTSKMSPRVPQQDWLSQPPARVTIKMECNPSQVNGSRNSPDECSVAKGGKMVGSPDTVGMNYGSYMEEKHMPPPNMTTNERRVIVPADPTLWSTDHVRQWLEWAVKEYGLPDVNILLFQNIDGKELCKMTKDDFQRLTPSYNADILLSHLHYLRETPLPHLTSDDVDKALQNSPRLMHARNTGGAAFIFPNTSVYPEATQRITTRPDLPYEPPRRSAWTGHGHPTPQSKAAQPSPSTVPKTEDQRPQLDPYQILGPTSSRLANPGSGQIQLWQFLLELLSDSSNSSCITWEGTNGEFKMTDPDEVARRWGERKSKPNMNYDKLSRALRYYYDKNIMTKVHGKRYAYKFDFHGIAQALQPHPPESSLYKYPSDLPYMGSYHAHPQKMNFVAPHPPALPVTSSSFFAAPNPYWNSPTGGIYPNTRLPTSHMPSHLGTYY
In short: as §1

ELF1 = ELF1 (Homo sapiens, UniProt P32519 1-619)
In short: as §1

EHF = target: T5, EHF (Homo sapiens, UniProt Q9NZC4 1-300)
T5 sequence: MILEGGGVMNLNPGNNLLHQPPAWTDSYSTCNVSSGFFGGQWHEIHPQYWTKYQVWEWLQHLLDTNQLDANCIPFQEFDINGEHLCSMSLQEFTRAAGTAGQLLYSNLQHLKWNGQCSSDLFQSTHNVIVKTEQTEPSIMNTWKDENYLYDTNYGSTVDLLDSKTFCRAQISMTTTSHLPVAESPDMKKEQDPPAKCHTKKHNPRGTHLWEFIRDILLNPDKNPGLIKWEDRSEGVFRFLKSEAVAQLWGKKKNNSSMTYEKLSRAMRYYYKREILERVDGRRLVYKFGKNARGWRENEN
In short: as §1

SPI1 = SPI1 (Homo sapiens, UniProt P17947 1-270)
In short: as §1

SPIB = SPIB (Homo sapiens, UniProt Q01892 1-262)
In short: as §1

ELK3 = target: T6, ELK3 (Homo sapiens, UniProt P41970 1-407)
T6 sequence: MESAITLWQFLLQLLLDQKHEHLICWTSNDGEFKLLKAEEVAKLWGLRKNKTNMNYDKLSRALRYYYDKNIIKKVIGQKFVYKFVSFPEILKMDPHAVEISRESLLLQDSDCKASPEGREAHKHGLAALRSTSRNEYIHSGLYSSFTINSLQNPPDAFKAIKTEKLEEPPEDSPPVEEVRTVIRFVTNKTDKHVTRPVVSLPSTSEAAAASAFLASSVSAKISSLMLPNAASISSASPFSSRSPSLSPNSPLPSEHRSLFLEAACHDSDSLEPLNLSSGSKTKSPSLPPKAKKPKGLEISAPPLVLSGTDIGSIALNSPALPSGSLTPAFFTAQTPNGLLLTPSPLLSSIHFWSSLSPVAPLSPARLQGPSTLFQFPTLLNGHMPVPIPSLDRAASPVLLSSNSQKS
In short: as §1

Sequence of ELF1 (P32519 whole entry): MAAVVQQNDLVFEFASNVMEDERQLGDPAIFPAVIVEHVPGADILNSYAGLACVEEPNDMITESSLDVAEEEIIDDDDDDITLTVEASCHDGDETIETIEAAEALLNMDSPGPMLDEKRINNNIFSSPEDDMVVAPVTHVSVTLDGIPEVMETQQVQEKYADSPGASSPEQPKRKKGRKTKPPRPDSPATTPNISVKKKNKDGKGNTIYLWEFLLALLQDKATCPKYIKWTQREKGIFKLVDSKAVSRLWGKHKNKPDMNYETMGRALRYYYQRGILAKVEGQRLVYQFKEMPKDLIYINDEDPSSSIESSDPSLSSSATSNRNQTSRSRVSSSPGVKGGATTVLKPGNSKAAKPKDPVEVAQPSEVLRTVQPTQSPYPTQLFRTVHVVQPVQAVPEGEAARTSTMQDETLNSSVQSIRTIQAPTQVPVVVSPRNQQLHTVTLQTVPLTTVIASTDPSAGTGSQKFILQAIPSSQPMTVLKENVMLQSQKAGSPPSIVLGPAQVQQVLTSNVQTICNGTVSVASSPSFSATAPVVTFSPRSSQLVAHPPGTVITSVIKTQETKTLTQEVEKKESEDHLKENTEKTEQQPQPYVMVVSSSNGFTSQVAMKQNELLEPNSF
Sequence of SPIB (Q01892 whole entry): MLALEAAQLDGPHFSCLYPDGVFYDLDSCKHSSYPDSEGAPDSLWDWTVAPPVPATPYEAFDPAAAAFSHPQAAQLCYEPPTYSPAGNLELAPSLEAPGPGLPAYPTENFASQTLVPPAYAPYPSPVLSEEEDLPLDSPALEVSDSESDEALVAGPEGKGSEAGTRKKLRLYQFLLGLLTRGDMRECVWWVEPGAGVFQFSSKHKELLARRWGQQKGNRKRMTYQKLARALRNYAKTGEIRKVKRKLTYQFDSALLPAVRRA

Sequence: TTACGG
- binding signal (FLI1): 1.3 fold enrichment (6-mer frequency, TF over GST control)
- binding signal (ELK1): 1.23 fold enrichment (6-mer frequency, TF over GST control)
- binding signal (GABPA): 1.22 fold enrichment (6-mer frequency, TF over GST control)
- binding signal (ERG): 1.31 fold enrichment (6-mer frequency, TF over GST control)
- binding signal (ELF1): 1.26 fold enrichment (6-mer frequency, TF over GST control)
- binding signal (EHF): 1.31 fold enrichment (6-mer frequency, TF over GST control)
- binding signal (SPI1): 1.37 fold enrichment (6-mer frequency, TF over GST control)
- binding signal (SPIB): 1.38 fold enrichment (6-mer frequency, TF over GST control)
- binding signal (ELK3): 1.48 fold enrichment (6-mer frequency, TF over GST control)
